# HEK293 tox: cytotoxic in the GLP-1 receptor inverse agonist counter-screen; Potency, µM (top dose mostly 38.3 µM), inactives show at the top dose activity change, negative = inhibition, hits mostly inhibitors; HEK293 cAMP-luciferase reporter cells, luminescence, 24 h; AID 624418; 0.13% of 410,000 active;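 also: loss of luciferase light is scored as toxicity; % is scaled to controls: 0 for no effect and ±100 for the full control effect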
#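 Quantitative HTS format, 1536 wells, 200 cells/uL seeded. Compounds: 23 nL, 24 h, 37 °C. Detection: luciferase reagent, luminescence at 12 min RT; decreased signal taken as cytotoxic.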
# GLP-1R agonist: activates the human GLP-1 receptor | P43220 | HEK293 GLP-1R CRE-luciferase, luminescence, 4-6 h; cells express a hypersensitive GLP-1R form | Potency, µM (highest dose often 45.6 µM), without a hit: top-dose activation, hits mostly activators | 0.007% of 380,000 active | AID 624172; also: % of control where 0% means no effect
# RORg inh: ROR gamma (mouse) transcription inhibition. Drosophila S2 Gal4-RORgamma UAS-luciferase reporter, 20 h. Potency, µM (top dose mostly 53.6 µM), for inactives: top-dose activity change, negative = inhibition, most hits filed as inhibitors. 5.4% of 310,000 active; also: % is scaled to controls: 0 for no effect and ±100 for the full control effect; nearly all actives have a fitted effect of over 60% in size
# Target sequence (P51450 whole entry, looked up, the tested form may be a part): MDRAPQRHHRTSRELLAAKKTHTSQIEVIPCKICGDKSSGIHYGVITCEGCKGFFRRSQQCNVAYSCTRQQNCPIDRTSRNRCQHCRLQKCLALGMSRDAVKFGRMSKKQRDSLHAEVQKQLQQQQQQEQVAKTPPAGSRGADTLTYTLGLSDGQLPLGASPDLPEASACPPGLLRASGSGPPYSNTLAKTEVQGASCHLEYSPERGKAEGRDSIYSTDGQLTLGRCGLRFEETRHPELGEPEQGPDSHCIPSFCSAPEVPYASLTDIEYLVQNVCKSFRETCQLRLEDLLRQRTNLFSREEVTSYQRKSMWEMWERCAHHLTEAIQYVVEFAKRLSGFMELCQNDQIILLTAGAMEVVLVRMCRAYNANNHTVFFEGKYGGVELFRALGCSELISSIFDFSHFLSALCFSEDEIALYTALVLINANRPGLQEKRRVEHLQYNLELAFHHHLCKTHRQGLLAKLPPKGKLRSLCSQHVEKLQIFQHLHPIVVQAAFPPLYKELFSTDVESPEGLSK
#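 Using a luciferase readout, inhibitors were identified by reduced reporter activity in Drosophila cells coexpressing a copper-inducible Gal4–ROR gamma fusion and UAS-driven Photinus luciferase, incubated 20 hr after 700 uM copper sulfate.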
# Gal4-VP16 FLuc: inhibits Gal4-VP16 luciferase reporter, ROR gamma counter-screen | Drosophila S2 Gal4-VP16 UAS-luciferase, luminescence, 20 h | Potency, µM (top dose mostly 53.6 µM), for inactives: at the top dose activity, negative = inhibition, usual class: inhibitors | 3.5% of 310,000 active | AID 2546;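 also: Gal4-VP16 expression switched on by copper sulfate through the metallothionein promoter; % is scaled to controls: 0 for no effect and ±100 for the full control effect; nearly all actives have a fitted effect of over 50% in size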
# GLP1R inv ag: inverse agonists of human GLP-1 receptor; 1.6% of 410,000 active; P43220; HEK293 GLP-1R CRE-luciferase, luminescence, 24 h; GLP-1R form is constitutively active; Potency, µM (titrated, usually from 38.3 µM), inactives show at the highest dose activity change, negative = inhibition, usual class: inhibitors; also: % is scaled to controls: 0 for no effect and ±100 for the full control effect; nearly all actives have a fitted effect of over 55% in size
#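 Readout was luciferase luminescence, measured 12 min after detection reagent at room temperature. Beforehand, GLP-1R reporter HEK293 cells had sat 12 h, then received compounds for 24 hr at 37 deg C.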
# * marks the source's active call; other numbers are inactive results; ? = inconclusive; nt = no result given. Sampled rows, rich in hits. Any-hit rate of the full collection: about 5.9%. Calls follow the shape of the dose curve; as a rule, active = well fitted curve in the direction sought with a large enough effect; inconclusive = small, poorly fitted or top-dose-only effect, or another doubt; inactive = no such curve, though single readings can be large; an effect the other way counts as inactive or inconclusive. Potency is read from the fitted curve at half-maximal effect.
SMILES,HEK293 tox,GLP-1R agonist,RORg inh,Gal4-VP16 FLuc,GLP1R inv ag
COc1ccc(OC)c(NC(=O)N2CC3CCCN3c3ccccc32)c1 (stereo unspecified),9.3%,nt,nt,nt,?
Cn1c(/C=N/c2nc3ccccc3[nH]2)nc2ccccc21,-16.1%,4.5%,17.8µM*,?,-0.6%
COc1ccc(C(=O)NC(=S)NNC(=O)c2ccc(NC(C)=O)cc2)cc1Br,0.0%,0.2%,7.94µM*,?,11.6%
O=C(c1csnn1)N1CCC2(CCCN(c3ccccn3)C2)CC1,nt,nt,39.1%,8.7%,nt
CCOC(=O)N1CCc2c(sc3c2c(=O)n(Cc2ccccc2)c(=O)n3CC(=O)Nc2ccc(C)c(C)c2)C1,1.2%,nt,nt,nt,9.3%
CCCCC/C=C\C[C@@H](O)/C=C/C=C\C/C=C\CCCC(=O)O,nt,nt,16.1%,-5.2%,nt
Oc1ccccc1N=Cc1c(O)ccc2ccccc12,-28.7%,-5.0%,8.91µM*,?,?
CCOC(=O)Cc1cc(=O)n2[nH]cc(-c3cccc(Br)c3)c2n1,-18.3%,-0.7%,12.6µM*,?,-19.2%
S=C(Nc1ccccc1Cl)NC1CCN(Cc2ccccc2)CC1,-12.8%,-19.9%,-24.5%,5.8%,?
O=C(CN1C(=O)CCc2cc(Br)ccc21)Nc1ccc(OC(F)(F)F)cc1,-16.7%,0.2%,nt,nt,?
CC1CCC(C(C)C)C(OC(=O)c2ccccc2O)C1 (stereo unspecified),nt,16.7%,0.3%,-12.8%,nt
Cn1/c(=N/N=C/c2ccccn2)sc2ccccc21,9.1%,13.9%,10µM*,?,13.9%
C/C(=N\Nc1ncc(Cl)cc1Cl)c1ccccn1,-66.4%,1.6%,0.708µM*,14.1µM*,-82.7%
COc1ccc(-c2cc(-c3ccccc3O)[nH]n2)cc1,-8.0%,-59.0%,6.31µM*,15.8µM*,?
COc1cc(NS(=O)(=O)c2ccc(C)cc2)c2ncccc2c1,?,14.0%,1µM*,0.794µM*,?
CC(=O)/C(=N\Nc1ccccc1Cl)Sc1nnc(-c2ccccc2)n1-c1ccccc1,14.2%,10.9%,10µM*,?,0.0%
c1ccc(-c2cn(-c3ccccc3)c3ncnc(N4CCCCC4)c23)cc1,-5.9%,3.5%,-13.1%,-0.6%,3.16µM*
Nc1ccc2nc(-c3ccccc3)sc2c1,125.8%,-39.1%,8.91µM*,?,8.91µM*
C/C(=N\NC(=O)c1ccccc1)c1ccc(N2CCOCC2)cc1,-5.7%,-2.1%,-0.7%,4.1%,9.4%
Cc1ccnc(Nc2nc(-c3ccc(O)c(O)c3)cs2)c1,?,9.9%,11.2µM*,5.62µM*,-22.4%
Cc1c(CNC2CCCCC2)c(C(=O)O)c(C)n1Cc1c(F)cccc1Cl,24.0%,nt,nt,nt,-19.7%
Cc1csc(Nc2cccc3ccccc23)n1,1.2%,22.6%,?,0.8%,?
COc1cc(COc2cc(N)c(Cl)cc2C(=O)CCC2CCN(CCNS(C)(=O)=O)CC2)cc(OC)c1,nt,nt,15.8µM*,15.8µM*,nt
CCNC(=S)N/N=C/c1ccc(OCC(=O)Nc2ccc(OC)cc2)c(OC)c1,-9.0%,0.4%,4.47µM*,?,-26.7%
CCn1nc(C)c2c(-c3ccccc3)cc(=O)n(C(C)C(=O)NCc3cccc(OC)c3)c21 (stereo unspecified),-6.1%,nt,nt,nt,?
CC1CCN(C(=S)NC(=O)c2cccs2)CC1,?,-3.8%,0.251µM*,0.891µM*,49.2%
COc1cc2c(cc1CC=C(C)C)C(=O)C[C@@H](c1ccc(O)cc1)O2,nt,nt,-40.3%,11.2µM*,nt
COc1cc(NC(=O)C2CCN(S(=O)(=O)c3c(C)noc3/C=C/c3cccs3)CC2)cc(OC)c1,2.3%,nt,nt,nt,?
Cc1ccc(NC(=O)C(=S)NCc2ccco2)cc1,-8.4%,-3.6%,1.1%,11.0%,30.4%
Cc1ccc(Sc2ncccc2COC(=O)Nc2c(C)cccc2C)cc1,9.1%,-1.4%,27.2%,-6.2%,7.94µM*
